Hits are enriched below; roughly 3.8% of the tested compounds scored in any of these assays.
HT1080 IDH1KD tx = toxicity to HT-1080 IDH1 knockdown cells (counter line) | HT-1080 IDH1 knockdown viability, ATP luminescence, 48 h | Potency, µM (doses to about 46.1 µM), for the others: at the highest dose activity, negative = toxicity, hits mostly cytotoxic | actives 2% (n = 360,000) | AID 686971;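 also: 0% = DMSO wells and -100% = cell-free medium wells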
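Viability of IDH1-knockdown HT-1080 fibrosarcoma cells was assessed by CellTiter-Glo after 48 h at 37 °C with titrated compound; concentration-effect curves were classified by fit quality and response size.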
S2 tox = viability counter-screen for ATXN expression inhibitors. S2 cells (HEK-293 line with an ATXN2-luciferase reporter) viability, CellTiter-Fluor protease fluorescence, 24 h. Potency, µM (titrated, usually from 56.7 µM), actives largely listed as cytotoxic. actives 0.49% (n = 400,000). AID 651635; also: nearly all actives have a fitted effect of over 40% in size
TGFb inhibitor = inhibitors of TGF-b signaling. AID 588855. Potency, µM (titrated, usually from 46.1 µM), for inactives: at the highest dose activity, negative = inhibition, hits mostly inhibitors. HepG2 CAGA-GFP TGF-b/SMAD3 reporter, GFP fluorescence, 18 h; TGF-beta stimulated, 500 pg/mL final. actives 1.2% (n = 410,000); also: % is scaled to controls: 0 for no effect and ±100 for the full control effect; nearly all actives have a fitted effect of over 65% in size
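GFP signal (ex488/em500-530) from TGF-beta-stimulated HEPG2 CAGA-GFP cells, 500 pg/mL final, 18 h at 37 degrees C in DMEM plus 1% FBS, normalized to unstimulated and DMSO-stimulated controls.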
HepG2 tox = HepG2 cytotoxicity, counter-screen for TGF-b inhibitors. Potency, µM (titrated, usually from 46.1 µM), for inactives: at the highest dose activity change, negative = cytotoxicity, actives largely listed as cytotoxic. actives 0.76% (n = 410,000). HepG2 CAGA-GFP viability, ATP luminescence, 18 h
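HepG2 CAGA-GFP cells (1000/well, DMEM with 1% FBS) received compound, then TGF-beta at 500 pg/mL final, and were incubated 18 hours at 37 degrees C. Viability was read by CellTiter-Glo luminescence. Media-only wells were set as complete cell-killing and DMSO as no toxicity.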
HT1080-NT tox = kills 2HG-producing HT-1080-NT fibrosarcoma cells | AID 686970 | actives 1.6% (n = 360,000) | HT-1080-NT fibrosarcoma viability, CellTiter-Glo ATP luminescence, 48 h | Potency, µM (highest dose often 46.1 µM), without a hit: top-dose activity, negative = less viability, actives largely listed as cytotoxic;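 also: NT is the 2HG producing partner of a matched IDH1 knockdown line; 0% = DMSO-treated cells and -100% = media-only wells without cells; nearly all actives have a fitted effect of over 55% in size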
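Luminescent CellTiter-Glo readout after 48 hours of compound exposure at 37 degrees C defined viability of HT-1080-NT cells. Activity was normalized to DMSO wells and cell-free media wells; concentration-response curves were fitted and assigned curve classes.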
ATXN2 expr inh = inhibitors of ATXN2 expression | Potency, µM (series often up to 57 µM), without a hit: at the highest dose activity change, negative = inhibition, actives largely listed as inhibitors | HEK-293 ATXN2-luciferase reporter, luminescence, 24 h | actives 0.72% (n = 360,000); also: % is scaled to controls: 0 for no effect and ±100 for the full control effect; nearly all actives have a fitted effect of over 55% in size
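qHTS (up to 57 uM final) was run with 24 h compound exposure of reporter cells at 37 °C. Each well was multiplexed: SteadyGlo luminescence measured ATXN2-luciferase expression after a fluorogenic Gly-Phe-AFC viability readout (25 uM final).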
An asterisk follows results filed as active. Calls follow the shape of the dose curve; as a rule, active = well fitted curve in the direction sought with a large enough effect; inconclusive = small, poorly fitted or top-dose-only effect, or another doubt; inactive = no such curve, though single readings can be large; an effect the other way counts as inactive or inconclusive. Potency is read from the fitted curve at half-maximal effect.

For C=C(C)COc1ccc(-c2n[nH]c(C)c2-c2ccc(OC)c(OC)c2)c(O)c1 the results were HT1080 IDH1KD tx 1.5µM*, S2 tox inactive, TGFb inhibitor inconclusive, HepG2 tox -49%, HT1080-NT tox 4.1µM* and ATXN2 expr inh -15%.
`COc1ccc(CCN2C(=O)c3[nH]nc(-c4ccccc4O)c3C2c2cccc(Cl)c2)cc1` (stereo not drawn) gave HT1080 IDH1KD tx 12µM*, S2 tox inconclusive, TGFb inhibitor inconclusive, HepG2 tox -92%, HT1080-NT tox 23µM* and ATXN2 expr inh -26%.
Cc1ccc(O)c(Cc2cc(C)cc(Cc3cc(C)ccc3O)c2O)c1 was read as HT1080 IDH1KD tx inconclusive, S2 tox inconclusive, TGFb inhibitor 22µM*, HepG2 tox -89% and HT1080-NT tox -18%.
`Brc1ccc(N/N=C(/N=Nc2nn[nH]n2)c2ccccc2)cc1` gave HT1080 IDH1KD tx 2.9µM*, TGFb inhibitor inconclusive, HepG2 tox 4% and HT1080-NT tox inconclusive.
O=C(CCN1C(=O)/C(=C\c2ccccc2F)SC1=S)N1CCCCC1 was read as HT1080 IDH1KD tx 0%, S2 tox 20µM*, TGFb inhibitor -3%, HepG2 tox 5%, HT1080-NT tox -3% and ATXN2 expr inh inconclusive.
`COc1cnc(-c2ccccn2)nc1Sc1c(Cl)cccc1Cl` gave HT1080 IDH1KD tx 7.9µM*, S2 tox inconclusive, TGFb inhibitor -6%, HepG2 tox -40%, HT1080-NT tox 16µM* and ATXN2 expr inh inconclusive.
C(=Nc1cccnc1)c1ccc2ccccc2n1 was read as TGFb inhibitor -14% and HepG2 tox 0%.
`CC(C)n1c(/N=C/c2ccccc2O)nc2ccccc21` gave HT1080 IDH1KD tx -1%, S2 tox inactive, TGFb inhibitor 1%, HepG2 tox 0%, HT1080-NT tox 0% and ATXN2 expr inh -18%.
For Cc1ccc(-c2csc3ncnc(SCC(=O)Nc4nnc(C)s4)c23)cc1 the results were HT1080 IDH1KD tx 5%, S2 tox inactive, TGFb inhibitor -1%, HepG2 tox -2%, HT1080-NT tox 10% and ATXN2 expr inh 1%.
`O=C(c1cn(-c2ccccc2)nc1-c1ccc(F)cc1)N1CCCCC1` gave HT1080 IDH1KD tx 0%, S2 tox inconclusive, TGFb inhibitor 0%, HepG2 tox 0%, HT1080-NT tox -4% and ATXN2 expr inh -11%.
For C=C1C(=O)O[C@@H]2[C@H]1[C@@H](OC(=O)/C(C)=C/C)C/C(C)=C\C(=O)/C=C(\C)[C@@H]2O the results were HT1080 IDH1KD tx inconclusive, S2 tox 10µM*, TGFb inhibitor 7.1µM*, HepG2 tox 11µM*, HT1080-NT tox inconclusive and ATXN2 expr inh 6.3µM*.
Screening CCCN(CCC)c1nn2c(=O)c(C(=O)NCc3cc(Br)ccc3OC)cnc2s1 returned TGFb inhibitor 0% and HepG2 tox -1%.
Screening COc1ccc(CNC(=O)c2cccc3c(-c4cccc(C(N)=O)c4)coc23)cc1OC returned HT1080 IDH1KD tx 5.8µM*, S2 tox 18µM*, TGFb inhibitor -8%, HepG2 tox -31%, HT1080-NT tox inconclusive and ATXN2 expr inh 32µM*.
Screening CC(=O)Nc1ccc(CN(C)CC2CCCN(CCc3cccc(C(F)(F)F)c3)C2)cc1 (stereo not drawn) returned HT1080 IDH1KD tx 21µM*, S2 tox inactive, TGFb inhibitor 1%, HepG2 tox -83%, HT1080-NT tox inconclusive and ATXN2 expr inh -15%.
For CC1CC=CC2C1C(=O)N(Cc1ccccc1)C2c1ccc2ccccc2c1C=Cc1ccccc1 (stereo not drawn) the results were TGFb inhibitor 6% and HepG2 tox -2%.
COc1cc2ccccc2cc1C(=O)Nc1ccc(N2CCN(C(=O)C(C)C)CC2)cc1 was read as HT1080 IDH1KD tx 0%, S2 tox inconclusive, TGFb inhibitor 15%, HepG2 tox -7% and HT1080-NT tox 18%.

Compound activity as filed in PubChem.
